# Screens deposited in PubChem by National Center for Advancing Translational Sciences (NCATS).
# This is a sample that favours compounds with a hit; in the whole collection about 3.1% have one here.
# Pin1 inhibitor: human Pin1 inhibition. 0.009% of 390,000 active. Pin1 FP peptide displacement, HiFluor488, 10 min. Potency, µM (top dose mostly 115 µM), inactives show top-dose activity, negative = inhibition, most hits filed as inhibitors; active means well fitted inhibition curve with a large enough effect in the polarisation, with a control signal flat, not every such curve was filed as active; inconclusive means small, poorly fitted or top-dose-only effect, or effect the other way, or a change in a side signal; inactive means no such curve, though single readings can be large or run the other way; the % refers to the polarisation; further: on the % scale 0 is the no-effect control and ±100 the full control effect
# VDR inhibitor: blocks the human vitamin D receptor | P11473 | VDR-SRC2-3 peptide fluorescence polarization, 2 h | Potency, µM, inactives show max response, negative = inhibition, usual class: inhibitors | 0.93% of 400,000 active; further: on the % scale 0 is the no-effect control and ±100 the full control effect
#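 FP read-out; VDR + SRC2-3 coactivator peptide; 23 nl compound by pintool; 2 h RT incubation; reagents held at 4 deg C, protected from light.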
# ASM inhibitor: inhibitors of human secretory acid sphingomyelinase | placental ASM, HMU-PC fluorogenic substrate, 60 min | Potency, µM (highest dose often 57.5 µM), for the others: top-dose activity change, negative = inhibition, most hits filed as inhibitors | 0.006% of 340,000 active
# Target sequence (P17405 47-631 limits assumed): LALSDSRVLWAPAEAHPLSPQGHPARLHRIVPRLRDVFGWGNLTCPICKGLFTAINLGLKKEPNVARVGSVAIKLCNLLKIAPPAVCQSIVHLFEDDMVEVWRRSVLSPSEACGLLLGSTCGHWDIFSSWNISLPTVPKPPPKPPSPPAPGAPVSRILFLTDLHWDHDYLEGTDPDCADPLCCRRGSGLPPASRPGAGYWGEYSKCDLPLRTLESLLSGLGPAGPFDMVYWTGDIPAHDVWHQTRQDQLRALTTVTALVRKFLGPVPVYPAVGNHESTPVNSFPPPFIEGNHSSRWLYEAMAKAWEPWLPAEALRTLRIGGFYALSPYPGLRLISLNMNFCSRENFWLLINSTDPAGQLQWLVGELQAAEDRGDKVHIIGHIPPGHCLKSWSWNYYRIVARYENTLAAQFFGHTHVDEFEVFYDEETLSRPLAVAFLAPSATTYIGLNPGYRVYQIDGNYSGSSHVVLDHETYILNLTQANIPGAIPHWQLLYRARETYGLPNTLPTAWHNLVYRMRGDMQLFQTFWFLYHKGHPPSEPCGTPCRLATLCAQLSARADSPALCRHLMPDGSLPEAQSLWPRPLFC
#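 Fluorogenic HMU-PC substrate (9 uM final) is turned over by placental ASM in 60 min at 37 C after a 10 min compound preincubation. Reaction ended by alkaline stop (pH 10), with fluorescence read at 386/447 nm.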
# Tb PFK block: inhibitors of T. brucei phosphofructokinase | T. brucei PFK, ADP-Glo luminescence | Potency, µM (titrated, usually from 57.5 µM), for inactives: at the top dose activity, negative = inhibition, most hits filed as inhibitors | 0.17% of 330,000 active;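 further: 0% = uninhibited 1x PFK enzyme wells and -100% = no-enzyme wells; nearly all actives have a fitted effect of over 60% in size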
#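 1.25 nM PFK with 0.5 mM F6P and 0.1 mM ATP in 0.1 M TEA pH 8.0, 5 mM MgCl2, incubated 45 min at room temperature; ADP measured by ADP-Glo luminescence; compounds titrated up to 57 uM.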
# PLK1 PBD inh: inhibitors of human PLK1 polo-box domain binding; P53350; Plk1 PBD binding of FITC phosphopeptide, fluorescence polarization; Potency, µM, for inactives: max response, negative = inhibition, usual class: inhibitors; 2.8% of 360,000 active; further: series mostly up to about 57 µM; on the % scale 0 is the no-effect control and ±100 the full control effect; nearly all actives have a fitted effect of over 65% in size
# TDP1 inh: TDP1 (human) enzyme inhibition. recombinant TDP1, AlphaScreen DNA substrate cleavage. Potency, µM (top dose mostly 130 µM), without a hit: top-dose activity change, negative = inhibition, usual class: inhibitors. 0.28% of 350,000 active. AID 485290; further: on the % scale 0 is the no-effect control and ±100 the full control effect; nearly all actives have a fitted effect of over 40% in size
#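 Here, a 5' biotin and 3' phosphotyrosine-FITC DNA oligonucleotide reports Tdp1 activity: intact substrate bridges AlphaScreen beads, while cleavage leaves a 3' phosphate and drops signal. All incubations at room temperature.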
# Numbers without * were called inactive; ? = inconclusive; · = no result shown; ! = a repeat was not active; [ ] = dose if it differs, or a comment. Unless noted, the call rests on the fitted dose curve; in most records, active means well fitted curve in the direction sought with a large enough effect; inconclusive means small, poorly fitted or top-dose-only effect, or another doubt; inactive means no such curve, though single readings can be large; an effect the other way counts as inactive or inconclusive. Potency means the concentration at half of the fitted maximal effect.
SMILES,Pin1 inhibitor,VDR inhibitor,ASM inhibitor,Tb PFK block,PLK1 PBD inh,TDP1 inh
Cc1nc2ccc(S(=O)(=O)NC(C(=O)N3CCC(C)CC3)C(C)C)cc2s1 (stereo unspecified),-8%,-11%,0%,-1%,-6%,-1%
Cn1nc(-c2ccc(F)cc2)nc2c(=O)n(C)c(=O)nc1-2,·,-4%,·,·,·,1%
Cc1c(Cl)cccc1S(=O)(=O)N1CCC(C(=O)NNC(=O)C2CC2)CC1,-1%,24%,-4%,0%,24µM*,1%
COc1cc(NC(=O)COC(=O)CNC(=O)c2ccc(C)s2)cc(OC)c1,-5%,-12%,3%,-9%,24µM*,8%
CC(C)N1C(=O)S/C(=C\c2ccc(-c3ccc(Cl)c(C(=O)O)c3)o2)C1=O,?,?,48%,3%,?,25µM*
Cc1sc2ncnc(SCC(=O)NC(=O)NCc3ccco3)c2c1C,46%,2%,-2%,-24%,-16%,45µM*
S=c1[nH]nc(C2CCCCC2)n1/N=C/c1ccccc1Cl,-6%,-4%,-4%,-26%,13µM*,·
COCC1=C(C(=O)OC(C)OC(=O)OC(C)C)N2C(=O)[C@@H](NC(=O)/C(=N\OC)c3csc(N)n3)[C@H]2SC1 (stereo partly specified),-8%,-6%,0%,·,-17%,·
OC(C#Cc1ccccn1)c1cccs1 (stereo unspecified),?,50µM*,-7%,-26%,30µM*,-2%
CCc1ccc(-n2c(CSc3nnnn3-c3ccccc3)nc3ccccc3c2=O)cc1,6%,-21%,-2%,1%,6µM*,3%
COc1ccc(C2Nc3ccccc3C(=O)N2Cc2cccc(Cl)c2)cc1COc1ccc(NC(C)=O)cc1 (stereo unspecified),1%,·,·,·,·,1%
Cc1ccc(S(=O)(=O)N2CCN(c3nc(-c4cccs4)nc4ncccc34)CC2)cc1,13%,-12%,·,·,·,·
Cc1ccccc1NC(=S)NC(=O)c1cc(-c2ccccc2)nc2ccccc12,2%,-7%,-16%,0%,30µM*,6%
O=C(/C=C/c1ccccc1)N1c2ccccc2Sc2ccc(C(F)(F)F)cc21,1%,-20%,0%,-4%,-19%,0%
CC(NCC(O)COCCC12CC3CC(CC(C3)C1)C2)c1ccccc1 (stereo unspecified),1%,-7%,-5%,0%,30µM*,-5%
CCCNC(=O)C(=O)Nc1ccc(N(C)C)cc1,3%,11%,3%,1%,-9%,0%
Cc1ccc(O)c(CP(=O)(c2ccccc2)c2ccccc2)c1,-4%,-6%,-3%,-1%,1%,3%
CC(C)[C@H](NC(=O)c1ccccc1)C(=O)OCC(=O)c1ccc2c(c1)NC(=O)CO2,4%,-12%,0%,-6%,11µM*,3%
COc1ccc(C2CC(c3ccccc3)Oc3cc(C)c(Cl)c(C)c32)cc1 (stereo unspecified),-1%,-15%,·,·,·,3%
N#Cc1c(NC(=O)CSc2nc(-c3ccco3)cc(C(F)(F)F)n2)sc2c1CCCC2,-6%,-23%,-5%,-3%,21µM*,6%
CC1CN(c2ccc(Cl)cc2[N+](=O)[O-])CCN1S(C)(=O)=O (stereo unspecified),2%,-5%,-7%,-4%,30µM*,4%
S=c1nc[nH]c2nc[nH]c12,-1%,-20%,-1%,3%,-1%,32µM*
CCCN(Cc1cc2cc(C)ccc2[nH]c1=O)C(=O)c1ccccn1,-3%,?,-4%,0%,19µM*,7%
COc1ccc(OC)c(NC(=O)CSc2nnc(C3CCCCC3)o2)c1,-6%,0%,10%,5%,24µM*,8%
O=S(=O)(NCCc1csc2nc(-c3ccc(F)cc3)nn12)c1ccc(Oc2ccccc2)cc1,-2%,9%,·,·,·,5%
SMILES,Pin1 inhibitor,VDR inhibitor,ASM inhibitor,Tb PFK block,PLK1 PBD inh,TDP1 inh
O=c1c(CO)cc(CO)cc(CO)c1O,?,0%,-2%,-5%,-15%,·
CC(/C=C1\SC(=S)N(CC(=O)O)C1=O)=C\c1ccccc1,-6%,45µM*,4%,-10%,?,4%
Cc1c(CCC(=O)O)c(=O)oc2c(C)c3occ(-c4ccc(Cl)cc4)c3cc12,-24%,?,64%,-22%,30µM*,·
COC(=O)NNC(=O)c1ccc(Cl)cc1Cl,-1%,-8%,2%,-1%,1%,3%
Oc1ccc(C(=S)N2CCCCCC2)cc1,0%,7%,2%,-3%,?,4%
O=C(/C=C/c1cccc(Cl)c1)c1ccc([N+](=O)[O-])o1,-3%,?,6%,-20%,6.7µM*,·
CN1CCN(c2ncnc3ccc(-c4ccoc4)cc23)CC1,·,45µM*,·,·,·,·
Cc1ccccc1NC(=O)c1c(NC(=O)C(F)(F)F)sc2c1CCCCC2,-3%,?,·,·,·,-6%[12.3 µM]
COc1ccccc1N1CCN(CCn2c(=O)c3c(c4ccccc4n3C)n(C)c2=O)CC1,·,45µM*!,·,·,·,5%
Cc1cc(SCC(=O)NN)c2cc(Br)ccc2n1,21%,28µM*,-5%,-15%,?,8%
COc1cccc(C2c3c(ncn(-c4ccccc4OC)c3=N)Oc3ccc4ccccc4c32)c1 (stereo unspecified),1%,·,·,·,·,6%
CCC1CCCCN1C(=S)NC(=O)c1cccs1 (stereo unspecified),3%,-10%,4%,-6%,-13%,0%
CC(C)(C)C(=O)Nc1cc(-c2cccc(Br)c2)nn1-c1ccccc1,-1%,21%,·,·,·,0%
CCCCC1CCC(C(=O)N2CC(=O)Nc3ccc(C)cc3C2c2ccc(F)cc2)CC1 (stereo unspecified),3%,9%,·,·,·,6%
CCN(CC)c1cccc(OC2=NS(=O)(=O)c3ccccc32)c1,5%,-4%,13%,-4%,3.4µM*,10%
Nc1ccc(N2CCOCC2)c2nonc12,·,89µM*,-1%,13%,-4%,3%
CC(C)CO/N=C1/C[C@@H](O)[C@@H](O)[C@@H]2[C@@H]3C(=O)N(C(C)(C)C)C(=O)[C@H]3CC[C@@H]12,·,·,·,·,·,7%[21 µM]
CC(C)Oc1ccc(CNC(=O)C2CCN(C(=O)N3CCOc4ccc(Cl)cc43)CC2)cc1,2%,8%,·,·,·,9%
Clc1ccccc1-c1cncnc1NCCN1CCOCC1,·,-25%,·,·,·,·
COc1ccc(Sc2ccc(/C=C3\C(=O)NN(c4ccccc4)C3=O)o2)cc1,?,?,-9%,5%,6µM*,8%
COc1ccc(C2c3[nH]c4ccccc4c3CCN2C(=O)c2ccc(=O)n(C)n2)c(F)c1 (stereo unspecified),13%,-7%,-6%,-4%,2%,8%
O=S(=O)(O)c1ccc(O)c2cc(Nc3ccccc3)ccc12,8.5µM*,?,48%,·,4.7µM*,·
CCOc1ccc(OCC)c(NC(=O)CSc2nnc(-c3cccnc3)o2)c1,-3%,0%,0%,-4%,-6%,9%
NC(=S)N/N=C/c1cn(-c2ccccc2)nc1-c1cccnc1,6%,28µM*,4%,-1%,3.4µM*,5%
Nc1nc(=S)c2n[nH]nc2[nH]1,-8%,-11%,·,·,·,1%
